PubChem BioAssay (NCATS)
Results filed as inconclusive are left out. Entries that show only a call come without a potency. Activity calls are given as the source filed them. Calls come from the whole dose curve; as a rule, active = well fitted cell-killing curve with a large enough effect; inconclusive = small, poorly fitted or top-dose-only effect, or effect the other way; inactive = no such curve, though single readings can be large or run the other way.

Experiment: Quantitative High-Throughput drug screen in 47 multiple myeloma cell lines against the NCATS MIPE library collection: U266_ATCC cell viability assay (AID 1919864); note: nearly all actives have a fitted effect of over 35% in size
Details: U266 myeloma viability, CellTiter-Glo ATP luminescence, 48 h; series mostly up to 45.8 µM
How it was run: (§1)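 ATP-based CellTiter-Glo luminescence after 48 h drug exposure (37 °C, 5% CO2) of 500 myeloma cells per well. DMSO-only wells set 100% viability, media-only wells 0%; MIPE 4.0 library added by pin tool.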
Potency is the fitted concentration of half-maximal effect.

| SMILES | Potency |
| --- | --- |
| CC(N[C@H]1C[C@H]1c1ccccc1)c1ccc2c(c1)OCCO2 (some centres not stated) | 14.8 µM (active) |
| O=c1cccc2n1CC1CNC[C@H]2C1 | 20.9 µM (active) |
| NC1CC1c1ccccc1 (configuration not stated) | inactive |
| CC(C)(O)C(=O)Nc1ccc([N+](=O)[O-])c(C(F)(F)F)c1 | 18.7 µM (active) |
| CCOC(=O)c1cncn1[C@H](C)c1ccccc1 | inactive |
| C[C@](O)(COc1ccc(C#N)cc1)C(=O)Nc1ccc(C#N)c(C(F)(F)F)c1 | inactive |
| C#CC1(O)CCC2C3CCC4=CC(=O)CCC4(C)C3CCC21C (configuration not stated) | inactive |
| C[C@]12CC[C@@H]3[C@@H](CCC4=CC(=O)CC[C@@H]43)[C@@H]1CC[C@@H]2OC(=O)CCc1ccccc1 | inactive |
| CCOP(=O)(OCC)C(C)NC(=O)N(CCCl)N=O (configuration not stated) | inactive |
| c1ccc(CCCN2CCN(CCOC(c3ccccc3)c3ccccc3)CC2)cc1 | 23.5 µM (active) |
| CN(C)[C@@H]1C(=O)C(C(N)=O)=C(O)[C@@]2(O)C(=O)C3=C(O)c4c(O)cccc4[C@@](C)(O)[C@H]3[C@H](O)[C@@H]12 | 18.7 µM (active) |
| CC(C)N(CCNC(=O)CN1CCCC1=O)C(C)C | inactive |
| CCCN1CCO[C@@H]2c3cc(O)ccc3OC[C@@H]21 | inactive |
| CC[C@@H](C(N)=O)N1CCCC1=O | inactive |
| O=C1C=CC[C@@H]2[C@H]3CCCN4CCC[C@@H](CN12)[C@@H]34 | 16.6 µM (active) |
| CC1(N2CCC(n3c([C@@H]4CCCNC4)nc4ccccc43)CC2)CCCCCCC1 | 5.26 µM (active) |
| CCNC(=O)CC1N=C(c2ccc(Cl)cc2)c2cc(OC)ccc2-n2c(C)nnc21 (configuration not stated) | 18.7 µM (active) |
| CC(=CCCC1=CCC(C2=CC(=O)OC2O)OC1O)CCC1=C(C)CCCC1(C)C (configuration not stated) | 18.7 µM (active) |
| COc1ccc2c(c1)[C@]13CCCCC1C(C2)N(C)CC3 (some centres not stated) | inactive |
| C[C@]12Cc3cn[nH]c3C[C@@H]1CC[C@@H]1[C@H]2CC[C@@]2(C)[C@H]1CC[C@]2(C)O | inactive |
| CC(C)[C@H]1C(=O)N[C@H](CO)Cc2c[nH]c3cccc(c23)N1C | inactive |

Experiment: Quantitative High-Throughput drug screen in 47 multiple myeloma cell lines against the NCATS MIPE library collection: XG6_PLB cell viability assay (AID 1919865); note: nearly all actives have a fitted effect of over 40% in size
Details: XG6 myeloma viability, CellTiter-Glo ATP luminescence, 48 h; series mostly up to 45.8 µM
How it was run: as §1

| SMILES | Potency |
| --- | --- |
| CC(N[C@H]1C[C@H]1c1ccccc1)c1ccc2c(c1)OCCO2 (some centres not stated) | inactive |
| CC(=Cc1csc(C)n1)[C@@H]1C[C@H]2O[C@]2(C)CCC[C@H](C)[C@@H](O)[C@@H](C)C(=O)C(C)(C)[C@@H](O)CC(=O)O1 | inactive |
| Cc1c(N)nc([C@H](CC(N)=O)NC[C@@H](N)C(N)=O)nc1C(=O)N[C@H](C(=O)N[C@@H](C)[C@H](O)[C@@H](C)C(=O)N[C@@H](C(=O)NCCc1nc(-c2nc(C(=O)NCCC[S+](C)C)cs2)cs1)[C@@H](C)O)C(O[C@H]1O[C@H](CO)[C@H](O)[C@@H](O)[C@@H]1O[C@H]1O[C@H](CO)[C@@H](O)[C@H](OC(N)=O)[C@H]1O)c1cnc[nH]1 (some centres not stated) | 0.59 µM (active) |
| NC1CC1c1ccccc1 (configuration not stated) | inactive |
| CC(C)(O)C(=O)Nc1ccc([N+](=O)[O-])c(C(F)(F)F)c1 | 3.32 µM (active) |
| CCOC(=O)c1cncn1[C@H](C)c1ccccc1 | inactive |
| CC(O)=C(C#N)C(=O)Nc1cc(Br)ccc1Br | inactive |
| CCN(CC)C(=O)c1ccc(C2=CC3(CCNCC3)Oc3cccc(O)c32)cc1 | inactive |
| C#CC1(O)CCC2C3CCC4=CC(=O)CCC4(C)C3CCC21C (configuration not stated) | inactive |
| CCOP(=O)(OCC)C(C)NC(=O)N(CCCl)N=O (configuration not stated) | inactive |
| CC(=O)N(C)c1cccc(-c2ccnc3c(C(=O)c4cccs4)cnn23)c1 | inactive |
| O=C(O)CNC(=O)c1c(O)c2ccccc2n(Cc2ccccc2)c1=O | inactive |
| CCOC(=O)c1c(C(C#N)=CN)c2ccc(Cl)c(Cl)c2n1C | inactive |
| O=C(Oc1ccc([N+](=O)[O-])cc1)N1CCC(C(O)(c2ccc3c(c2)OCO3)c2ccc3c(c2)OCO3)CC1 | 16.6 µM (active) |
| CN(C)[C@@H]1C(=O)C(C(N)=O)=C(O)[C@@]2(O)C(=O)C3=C(O)c4c(O)cccc4[C@@](C)(O)[C@H]3[C@H](O)[C@@H]12 | 5.9 µM (active) |
| NC1=NC(=O)N2CC12 (configuration not stated) | 9.35 µM (active) |
| CC(C)N(CCNC(=O)CN1CCCC1=O)C(C)C | inactive |
| COc1cc([C@@H]2c3cc4c(cc3[C@@H](O)C3COC(=O)C32)OCO4)cc(OC)c1O (some centres not stated) | 0.0148 µM (active) |
| CC1(N2CCC(n3c([C@@H]4CCCNC4)nc4ccccc43)CC2)CCCCCCC1 | 9.35 µM (active) |
| CCNC(=O)CC1N=C(c2ccc(Cl)cc2)c2cc(OC)ccc2-n2c(C)nnc21 (configuration not stated) | 4.69 µM (active) |
| CC(=CCCC1=CCC(C2=CC(=O)OC2O)OC1O)CCC1=C(C)CCCC1(C)C (configuration not stated) | 16.6 µM (active) |
| C[C@@H]1CC[C@@]2(OC1)O[C@H]1C[C@H]3[C@@H]4CC=C5C[C@@H](O[C@@H]6O[C@H](CO)[C@@H](O[C@@H]7O[C@@H](C)[C@H](O)[C@@H](O)[C@@H]7O)[C@H](O)[C@@H]6O[C@@H]6O[C@@H](C)[C@H](O)[C@@H](O)[C@@H]6O)CC[C@]5(C)[C@@H]4CC[C@]3(C)[C@@H]1[C@H]2C | 3.72 µM (active) |
| COc1ccc2c(c1)[C@]13CCCCC1C(C2)N(C)CC3 (some centres not stated) | inactive |
| C[C@]12Cc3cn[nH]c3C[C@@H]1CC[C@@H]1[C@H]2CC[C@@]2(C)[C@H]1CC[C@]2(C)O | inactive |
| C[C@]12CCC(=O)C(O)=C1CC[C@@H]1[C@H]3CCC(=O)[C@@]3(C)CC[C@@H]12 | inactive |
| CC(C)[C@H]1C(=O)N[C@H](CO)Cc2c[nH]c3cccc(c23)N1C | 0.0935 µM (active) |
